Laboratory results published in PubChem BioAssay AID1851 (National Center for Advancing Translational Sciences (NCATS), 2009).
Hit rate of the full screen: of about 16,000 compounds, about 5,700 (36%) were called active. Roughly 24% stayed inconclusive and do not appear here. Calls follow the shape of the dose curve; as a rule, active = well fitted curve in the direction sought with a large enough effect; inconclusive = small, poorly fitted or top-dose-only effect, or effect the other way; inactive = no such curve, though single readings can be large or run the other way. Some of the results follow.

These molecules were tested against Cytochrome P450 1A2 (Homo sapiens) (UniProt P05177) (assay: Cytochrome panel assay with activity outcomes). Settings: recombinant CYP, pro-luciferin dealkylation, luminescence, p450-cyp1a2; series mostly up to 57.1 µM.
% is scaled to controls: 0 for no effect and ±100 for the full control effect.

Sequence of Cytochrome P450 1A2 (Homo sapiens) (P05177 whole entry, looked up): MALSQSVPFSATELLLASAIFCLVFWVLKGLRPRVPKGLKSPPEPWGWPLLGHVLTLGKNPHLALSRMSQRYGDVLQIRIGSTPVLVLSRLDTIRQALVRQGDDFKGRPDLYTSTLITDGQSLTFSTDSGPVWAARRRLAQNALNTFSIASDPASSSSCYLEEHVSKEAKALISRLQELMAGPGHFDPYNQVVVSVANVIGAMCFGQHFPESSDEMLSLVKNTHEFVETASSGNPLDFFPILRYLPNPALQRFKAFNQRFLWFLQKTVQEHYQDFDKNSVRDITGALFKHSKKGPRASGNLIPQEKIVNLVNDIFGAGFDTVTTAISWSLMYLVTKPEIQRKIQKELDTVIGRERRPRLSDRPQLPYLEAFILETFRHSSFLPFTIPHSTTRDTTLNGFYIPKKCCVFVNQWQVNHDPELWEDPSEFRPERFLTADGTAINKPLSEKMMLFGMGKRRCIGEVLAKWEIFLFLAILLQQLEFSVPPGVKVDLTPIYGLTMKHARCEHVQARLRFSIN

AC50, active:
CN(C)Cc1ccccc1-c1ccc2ncnc(N3CCOCC3)c2c1 15.8 µM
Cc1cc(=O)oc(C)c1C(=O)NCc1ccccn1 12.6 µM
O=[N+]([O-])c1ccc(N2CCCCC2)c(Cl)c1N1CCCCC1 2 µM
O=S(=O)(c1ccccc1)N1CCC2(CCCN(Cc3ccncc3)C2)CC1 12.6 µM
NC(=NCc1ccc(Cl)c(Cl)c1)NC(=O)c1nc(Cl)c(N)nc1N 10 µM
CN(C)Cc1ccccc1-c1ccc2ncnc(N(C)Cc3ccco3)c2c1 2 µM
O=c1cnc2cnc(N3CCOCC3)nc2n1Cc1cccs1 2.51 µM
COc1ccc(CNc2ncnc3ccc(-c4ccccc4C#N)cc23)c(OC)c1 6.31 µM
O=c1[nH][nH]cc1C=Nc1ccccc1O 10 µM
CCCCOC(=S)NC(=O)c1sc2ccccc2c1Cl 2 µM
c1ccc(CSc2nnc([C@@H]3CCCN3)o2)cc1 25.1 µM
CCN(C(=S)Nc1ccccc1F)C1CCCCC1 15.8 µM
CCCCOc1cc(C[C@@H]2CNC(=O)N2)ccc1OC 10 µM
COc1ccccc1CNc1ncnc2ccc(-c3ccc(C(=O)N(C)C)cc3)cc12 12.6 µM
COc1cccc(C(=O)n2c(SC)nc3cc4c(cc32)OCCO4)c1 5.01 µM
Cn1cccc1/C=N/NC(=O)c1sc2ccccc2c1Cl 0.891 µM
COc1ccc(-c2cc(C(F)(F)F)n3nc(C(=O)N4CCCCC4)cc3n2)cc1 15.8 µM
CN(Cc1ccco1)c1ncnc2ccc(-c3cccc(C#N)c3)cc12 0.501 µM
COc1ccccc1-c1nc(N(C)Cc2ccco2)c2ccccc2n1 0.501 µM
CS(=O)(=O)Nc1cccc(-c2ccc3ncnc(NC4CC4)c3c2)c1 0.631 µM
CN(CC(=O)Nc1ccc(F)c(F)c1)S(=O)(=O)c1cccc2nsnc12 15.8 µM
CC(CCc1ccccc1)NS(=O)(=O)c1ccccc1 (stereo unspecified) 14.1 µM
CCN(CCO)C[C@H]1CCC[C@H]2CCCC[C@@H]21 5.01 µM
Cc1cccc(CNc2ccnc(-c3cccc(C#N)c3)n2)c1 0.398 µM

AC50, inactive:
CCCc1nnc(SCC(=O)N2CCCCC2C)n1CCCOC (stereo unspecified)
CC(C)CCn1nnnc1C(c1ccc(F)cc1)N1CCN(C(=O)c2ccco2)CC1 (stereo unspecified)
COCc1nnc(NC(=O)CCN2C(=O)c3ccccc3C2=O)s1
Cc1cccc(C)c1NC(=O)c1cc2c(=O)c3ccccc3oc2nc1C(F)(F)F
Cc1nc(C(=O)Nc2ccc(Cl)cc2Cl)nn1-c1cc(OC(C)C)c(Cl)cc1Cl
O=c1c(-c2nnc(SCc3ccc(Cl)c(Cl)c3)o2)cccn1Cc1ccccc1
C#CCN(C)Cc1ccccc1
O=C(CSc1ccccc1C(=O)O)NCc1ccco1
Cc1ccc(-n2ncc3c(=O)n(CC(=O)NCC4CCCO4)cnc32)cc1 (stereo unspecified)
CCC(C)NS(=O)(=O)c1ccc(OCC(=O)Nc2ccc3c(c2)OCCO3)cc1 (stereo unspecified)
CCOc1cc(/C=N/NC(=O)c2cc(C)[nH]n2)ccc1OC(=O)c1ccc([N+](=O)[O-])cc1
COc1ccc(C(=O)N2CCC[C@@]3(CCN(C(=O)Nc4cccc(C#N)c4)C3)C2)cc1
CC(C)NC(=O)N1CCC2(CC1)CCN(C(=O)c1cccn1C)CC2
Cc1cc2c(s1)CCCCC(=O)N2
O=C1CCCN1CC(CN1CCOCC1)Sc1nnnn1-c1ccccc1 (stereo unspecified)
COc1ccc(NC(=O)N2CCCC3(CCN(C(=O)c4ccc(OC)cc4)CC3)C2)cc1
Cc1cc(NC(=O)CSc2nc3ccccc3c(=O)n2CCCC(=O)NCc2ccco2)n[nH]1
CN(C)c1ncc2nc(-c3ccc(F)cc3)c(=O)n(Cc3ccc(F)cc3)c2n1
O=C1Nc2ccccc2C(O)(C(=O)NCc2ccc3c(c2)OCO3)N1c1ccc(Cl)c(Cl)c1 (stereo unspecified)
CCS(=O)(=O)N1CCC(C(=O)NCc2ccc(F)cc2Cl)CC1
CCOC(=O)c1cc(CC)sc1NC(=O)c1cc(OCC)c(OCC)c(OCC)c1
Cc1ccc(-n2ccnc2SCC(=O)N(CC(C)C)C2CCS(=O)(=O)C2)c(C)c1 (stereo unspecified)
COC(=O)[C@](C)(N)Cc1ccc(O)cc1
CO[C@H]1C=CO[C@]2(C)Oc3c(C)c(O)c4c(O)c(c5c(c4c3C2=O)NC2(CCN(CC(C)C)CC2)N=5)=NC(=O)C(C)=CC=C[C@@H](C)[C@@H](O)[C@@H](C)[C@@H](O)[C@@H](C)[C@@H](OC(C)=O)[C@@H]1C
O=C(Nc1ccc(-n2nncc2-c2ccco2)cc1)c1ccc(F)cc1
CC(C)CCNC1=NCCCCC1
CC(=O)O[C@@H](C)C[N+](C)(C)C
CS(=O)(=O)N1CCC[C@@]2(CCN(C(=O)Nc3cccc(C#N)c3)C2)C1
CCC(C)NC(=O)C1CCN(C(=O)c2ccccc2)CC1 (stereo unspecified)

activity, negative = inhibition, inactive:
COc1cccc([C@@H]2Oc3ccc(OC)cc3C(=O)[C@H]2O)c1 2.62% [at 11.4 µM]
O=C(Nc1ccc2oc(=O)c(C(=O)O)cc2c1)Oc1ccccc1 -15.3% [at 2.29 µM]
COc1ccc(COC(=O)N/N=C2/C[C@@H](O)[C@@H](O)[C@@H]3[C@@H]4C(=O)N([C@@H](C)c5ccccc5)C(=O)[C@H]4CC[C@H]23)cc1 -2.7% [at 11.4 µM]
O=C1[C@@H]2[C@H]3[C@H](O)[C@H](O)C/C(=N/OC[C@@H](O)COCc4ccco4)[C@@H]3CC[C@H]2C(=O)N1c1ccc(F)cc1F -10.4% [at 11.4 µM]
CO[C@@H]1COC(=O)[C@@H](CCSC)NC(=O)C/C=C\[C@@H](C)COC(=O)CCC[C@H]1C 0.608% [at 11.4 µM]
NCCc1ccn[nH]1 -2.19% [at 25.6 µM]
C[C@H](O/N=C1/[C@H]2O[C@@H]2[C@@H](O)[C@H]2[C@H]1CCn1c(=O)n(-c3ccccc3)c(=O)n12)c1cn([C@H]2COC[C@H]2O)nn1 4.91% [at 11.4 µM]
CCOC(=O)N/N=C1/C[C@@H](O)[C@@H](O)[C@@H]2[C@@H]3C(=O)N(c4cccc(Oc5ccccc5)c4)C(=O)[C@H]3CC[C@@H]12 -6.44% [at 11.4 µM]
